The results in this text go back to PubChem BioAssay (NCATS).

The test system of one assay is Hek293T. The assay is described as follows: Primary qHTS to identify gynecologic anti-cancer compounds using libraries of approved drugs and bioactive compounds (AID 1345084). Also: % is scaled to controls: 0 for no effect and ±100 for the full control effect; nearly all actives have a fitted effect of over 55% in size. The following applies: Gynecologic cancer cell panel viability, ATPlite luminescence, 48 h, control line for the selectivity index; series mostly up to 57.5 µM. An outline of the steps:
(§1)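 Cell viability after 48 h drug treatment, ATPlite luminescence readout; five doses.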

A further assay has as its system JEG-3. The assay is described as above. The settings on record: Gynecologic cancer cell panel viability, ATPlite luminescence, 48 h; series mostly up to 57.5 µM. Put shortly: as §1
Another assay has as its system OV90. The description is as above. The settings on record: Gynecologic cancer cell panel viability, ATPlite luminescence, 48 h; series mostly up to 57.5 µM. An outline of the steps: as §1
A further assay relates to PA-1. Described as above. The following applies: Gynecologic cancer cell panel viability, ATPlite luminescence, 48 h; series mostly up to 57.5 µM. Put shortly: as §1
In the next assay the test system is SKOV3. Described as above. The following applies: Gynecologic cancer cell panel viability, ATPlite luminescence, 48 h; series mostly up to 57.5 µM. An outline of the steps: as §1
For a further assay, the system named is Tov-21-G. The description is as above. The settings on record: Gynecologic cancer cell panel viability, ATPlite luminescence, 48 h; series mostly up to 57.5 µM. Put shortly:
as §1

A further assay relates to Tov112D. Described as above. The settings on record: Gynecologic cancer cell panel viability, ATPlite luminescence, 48 h; series mostly up to 57.5 µM. An outline of the steps: as §1
Assay [1] in a line: Drug repurposing screens with cells derived from glioblastoma tumor samples (AID 1345199). Also: nearly all actives have a fitted effect of over 40% in size. Also: potency is read from the fitted curve at half-maximal effect. As to activity, negative = cell killing: % is scaled to controls: 0 for no effect and ±100 for the full control effect. The following applies: GBM patient neurospheres viability, ATP luminescence, 48 h. Put shortly: (§2)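 Four patient lines of CD133+ GBM neurospheres were screened at several concentrations; hits were retested in those lines plus three slower-growing GBM lines, using 48-hour treatment and ATP-based viability.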

A further assay deals with astro. The assay is described as above. The following applies: viability, ATP luminescence, 48 h; series mostly up to 45.9 µM. Put shortly: as §2
Assay [2] concerns the target Nuclear receptor subfamily 1 group I member 2 (Rattus norvegicus) (UniProt Q9R1A7). The assay is described as follows: qHTS assay for small molecule activators of the rat pregnane X receptor (rPXR) signaling pathway (AID 651751; call rule not given here; also: 0% is about no effect). The following applies: rPXR reporter cells, luciferase (One-Glo), 24 h.
A short description of assay [3]: qHTS assay for small molecule activators of the human pregnane X receptor (PXR) signaling pathway (AID 720659; call rule not given here; also: 0% is about no effect).
[4] abbreviates: at 45.9 µM (top of the series), tumour line B.
Setting [5] is: at 45.9 µM (top of the series), tumour line D.
Setting [6] is: at 46.1 µM (top of the series), tumour line C.
Where [7] appears, read: at 46 µM (top of the series), tumour line A.
Setting [8] is: at 20 µM (top of the series), tumour line C.
Where [9] appears, read: at 21.2 µM (top of the series), tumour line B.
Setting [10] is: at 21.2 µM (top of the series), tumour line D.
Where [11] appears, read: at 21.3 µM (top of the series), tumour line A.

A number with no mark means an inactive call. Results filed as inconclusive are left out. Calls of active or inactive are those of the source. Unless noted, calls follow the shape of the dose curve; as a rule, active = well fitted curve in the direction sought with a large enough effect; inconclusive = small, poorly fitted or top-dose-only effect, or another doubt; inactive = no such curve, though single readings can be large; an effect the other way counts as inactive or inconclusive.

Chain of Nuclear receptor subfamily 1 group I member 2 (Rattus norvegicus) (Q9R1A7 whole entry, looked up): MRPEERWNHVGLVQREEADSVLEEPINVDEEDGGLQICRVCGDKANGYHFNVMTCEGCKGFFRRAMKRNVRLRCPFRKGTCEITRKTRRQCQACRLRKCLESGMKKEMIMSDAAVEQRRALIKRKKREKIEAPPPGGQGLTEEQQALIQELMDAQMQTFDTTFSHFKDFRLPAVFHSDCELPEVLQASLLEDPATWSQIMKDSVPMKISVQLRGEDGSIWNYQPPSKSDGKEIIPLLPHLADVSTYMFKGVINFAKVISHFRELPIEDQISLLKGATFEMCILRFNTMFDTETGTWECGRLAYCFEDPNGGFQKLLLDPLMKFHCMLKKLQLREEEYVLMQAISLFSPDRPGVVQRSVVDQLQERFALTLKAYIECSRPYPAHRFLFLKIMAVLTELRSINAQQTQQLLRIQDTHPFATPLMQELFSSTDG

Turning to `Cn1c(=O)c2[nH]c(Br)nc2n(C)c1=O`, the Potency result with Hek293T, with JEG-3, in the assay with OV90, in the assay with PA-1, in the assay on SKOV3 and in the assay on Tov-21-G was “inactive” throughout. In addition, the Potency result in the assay with Tov112D was “inactive”. The activity, negative = cell killing is -10.3% in assay [1] (setting [4]), -8.55% in [1] (setting [5]) and -9.05% in [1] (setting [6]).

Regarding `CCN1CCN(C(=O)N[C@@H](C(=O)N[C@@H]2C(=O)N3C(C(=O)O)=C(CSc4nnnn4C)CS[C@H]23)c2ccc(O)cc2)C(=O)C1=O`, the Potency entry in the assay with Hek293T, with JEG-3, with OV90, in the assay on PA-1, in the assay with SKOV3 and in the assay with Tov-21-G was “inactive” each time. For the same molecule, the Potency result with Tov112D and with astro was “inactive” each time. For the same molecule, the activity, negative = cell killing is -8.4% in assay [1] (setting [4]), 9.51% in assay [1] (setting [5]), -15% in [1] (setting [7]) and 0.963% in [1] (setting [6]).

Consider `O=C(O)P(=O)(O)O`, for which the Potency entry with Hek293T, in the assay on JEG-3, in the assay on OV90, in the assay on PA-1, with SKOV3 and with Tov-21-G was “inactive” each time. In addition, the Potency entry with Tov112D and in the assay with astro was “inactive” throughout. In addition, the activity, negative = cell killing is -0.165% in assay [1] (setting [4]), -25% in assay [1] (setting [5]), -23.7% in assay [1] (setting [7]) and 21.2% in [1] (setting [6]).

`CCC(Cc1c(I)cc(I)c(N)c1I)C(=O)O` (stereo unspecified): the Potency result in the assay on Hek293T, with JEG-3, in the assay on OV90, in the assay on PA-1, in the assay on SKOV3 and in the assay on Tov-21-G was “inactive” in each case. Further, the Potency entry in the assay on Tov112D is “inactive”. For the same molecule, the activity, negative = cell killing in assay [1] (setting [8]) was 4.71%; in [1] (setting [9]), 4.87%; in assay [1] (setting [10]) it was 3.32%; in assay [1] (setting [11]), -20%.

Consider `CCCCCCCCCCCCCC(=O)OC(C)C`, for which the Potency result in the assay with Hek293T, in the assay with JEG-3, with OV90, in the assay with PA-1, in the assay on SKOV3 and with Tov-21-G was “inactive” each time. In addition, the Potency entry in the assay on Tov112D and in the assay on astro was “inactive” throughout. In addition, the activity, negative = cell killing is 8.22% in [1] (setting [4]), -15.3% in assay [1] (setting [5]), -17.4% in [1] (setting [7]) and 3.73% in assay [1] (setting [6]). Moreover, the max response in assay [2] is 2.24%. Also, the outcome in assay [3] was inactive.

As to `CC(=O)NO`, the Potency entry with Hek293T, with JEG-3, with OV90, with PA-1, in the assay with SKOV3 and in the assay on Tov-21-G was “inactive” throughout. Also, the Potency entry in the assay on Tov112D and in the assay with astro was “inactive” each time. Besides, the activity, negative = cell killing was -7.52% in assay [1] (setting [4]), -5.2% in [1] (setting [5]), -11.7% in assay [1] (setting [7]) and 11.5% in assay [1] (setting [6]).

For `COc1ccc2c(c1)c1c3n2CCN(C)C3=NCC1`, the Potency result with Hek293T, with JEG-3, in the assay on OV90, in the assay on PA-1, in the assay on SKOV3 and in the assay on Tov-21-G was “inactive” throughout. The Potency result with Tov112D and in the assay with astro was “inactive” each time. For the same molecule, the values for the activity, negative = cell killing in assay [1] (setting [4]), in [1] (setting [5]) and in [1] (setting [6]) were -1.83%, -7.29% and -23.1%, respectively. Moreover, in [1] (tumour line A), the Potency is 12.6 µM (active).

As for `O=C(O)CCC(=O)Nc1ccc(S(=O)(=O)Nc2nccs2)cc1`, the Potency result in the assay on Hek293T, in the assay with JEG-3, with OV90, with PA-1, with SKOV3 and in the assay with Tov-21-G was “inactive” in each case. Also, the Potency entry in the assay with Tov112D and with astro was “inactive” each time. In addition, the activity, negative = cell killing in [1] (setting [8]) is -5.75%; in [1] (setting [9]), 2.8%; in assay [1] (setting [10]), -10.2%; in [1] (setting [11]) it was -13.6%.

With `COC(=O)C(c1ccccc1Cl)N1CCc2sccc2C1` (stereo unspecified), the Potency result in the assay with Hek293T, in the assay with JEG-3, in the assay with OV90, in the assay with PA-1, with SKOV3 and in the assay on Tov-21-G was “inactive” throughout. Moreover, the Potency result in the assay with Tov112D and in the assay with astro was “inactive” throughout. The activity, negative = cell killing in assay [1] (setting [4]) was -13.2%; in assay [1] (setting [5]) it was -12.6%; in [1] (setting [6]) it was 2.17%. Besides, the Potency in assay [1] (tumour line A) is 28.2 µM (active).

Turning to `OCCOCCN1CCN(C2=Nc3ccccc3Sc3ccccc32)CC1`, the Potency entry with Hek293T, in the assay on JEG-3, in the assay with OV90, with PA-1, in the assay with SKOV3 and with Tov-21-G was “inactive” throughout. Besides, the Potency result in the assay on Tov112D and in the assay with astro was “inactive” throughout. For the same molecule, the activity, negative = cell killing in [1] (setting [4]) was -22.8%; in assay [1] (setting [5]), -20.3%; in assay [1] (setting [6]), 1.64%. Moreover, in assay [1] (tumour line A), the Potency is 11.2 µM (active).

Regarding `CCNC(=O)NCc1cccc(Cl)c1`, the Potency entry in the assay with Hek293T, with JEG-3, in the assay with OV90, in the assay with PA-1, in the assay on SKOV3 and in the assay with Tov-21-G was “inactive” each time. The Potency entry in the assay on Tov112D and in the assay with astro was “inactive” each time. For the same molecule, the activity, negative = cell killing in [1] (setting [4]) was -11.2%; in assay [1] (setting [5]), -6.28%; in assay [1] (setting [7]), -30%; in assay [1] (setting [6]), -10.1%.

Turning to `CC(=O)Nc1ccc(OC(=O)c2ccccc2OC(C)=O)cc1`, the Potency entry in the assay with Hek293T, with JEG-3, with OV90, in the assay on PA-1, with SKOV3 and in the assay on Tov-21-G was “inactive” in each case. The Potency entry with Tov112D and with astro was “inactive” throughout. In addition, the activity, negative = cell killing is -12.4% in assay [1] (setting [4]), -13.4% in assay [1] (setting [5]), -15.3% in assay [1] (setting [7]) and -16.9% in assay [1] (setting [6]).

`N=C(N)N1CCc2ccccc2C1`: the activity change, negative = cytotoxicity in the assay with Hek293T is 5.39% [at 6.55 µM]; in the assay with JEG-3, -0.277% [at 6.55 µM]; with OV90, 0.455% [at 6.55 µM]; with PA-1, -0.819% [at 6.55 µM]; in the assay with SKOV3, -11.6% [at 6.55 µM]; in the assay on Tov-21-G it was -1.06% [at 6.55 µM]. The activity change, negative = cytotoxicity in the assay with Tov112D was -0.978% [at 6.55 µM]. The activity, negative = cell killing is -7.25% in assay [1] (setting [4]), 0.46% in assay [1] (setting [5]), -7.22% in assay [1] (setting [7]) and -18.5% in assay [1] (setting [6]). For the same molecule, the Potency entry in the assay with astro was “inactive”.

`OC1C(O)C(O)C(O)C(O)C1O` (stereo unspecified): the Potency entry with Hek293T, with JEG-3, with OV90, in the assay with PA-1, in the assay with SKOV3 and in the assay on Tov-21-G was “inactive” throughout. Further, the Potency entry in the assay with Tov112D and with astro was “inactive” in each case. Moreover, the activity, negative = cell killing in assay [1] (setting [4]) was -13.8%; in [1] (setting [5]) it was -13.1%; in assay [1] (setting [7]) it was -17.2%; in [1] (setting [6]), -1.34%.

Turning to `CC(=O)OCC1=C(C(=O)O)N2C(=O)[C@@H](NC(=O)CSc3ccncc3)[C@H]2SC1`, the Potency result in the assay with Hek293T, in the assay on JEG-3, in the assay on OV90, in the assay with PA-1, in the assay on SKOV3 and with Tov-21-G was “inactive” each time. Besides, the Potency entry with Tov112D and with astro was “inactive” in each case. Further, the activity, negative = cell killing was -6.44% in [1] (setting [4]), -23.6% in [1] (setting [5]), -34.9% in assay [1] (setting [7]) and -18.9% in [1] (setting [6]).

Take `CCN1CCCC(OC(=O)C(c2ccccc2)c2ccccc2)C1` (stereo unspecified): the Potency result in the assay with Hek293T, with JEG-3, in the assay with OV90, in the assay with PA-1, in the assay with SKOV3 and in the assay on Tov-21-G was “inactive” each time. Besides, the Potency entry in the assay with Tov112D and in the assay on astro was “inactive” throughout. Besides, the activity, negative = cell killing in assay [1] (setting [8]) was -5.6%; in assay [1] (setting [9]), -12.3%; in assay [1] (setting [10]) it was -10.7%. Also, in assay [1] (tumour line A), the Potency is 8.91 µM (active).
